# Sampled rows, rich in hits. Any-hit rate of the full collection: about 2.4%.
# Pf gametocyte = late stage P. falciparum gametocyte viability inhibitors, primary screen, ATP luminescence, HTS. P. falciparum stage V gametocytes, 24 h. inhibition, % at 10.9 µM. 150,000 compounds, 0.065% hits. AID 743093, 2013;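 active means inhibition above the mean plus 3 SD of compounds within the control limits, set per campaign, cut at about 38% in these data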;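 further: 0% = DMSO wells and 100% = medium only without gametocytes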
# Arbovirus inh = antivirals against arbovirus infection, primary screen, cell-based, full library, 10K replicate subset; AID 1251, 2008; 200,000 compounds, 0.37% hits; inhibition, % at 10 µM; arbovirus infection cell-based antiviral screen; in the data active means inhibition above about 30%
# MEKK3 PB1 HTS = modulators of MEKK3-MEK5 PB1 binding, primary screen, biochemical, wildtype MEKK3, multiplex bead flow cytometry, Alexa488-MEK5 | 290,000 compounds, 1.4% hits | binding response (% of control), % at 10 µM | bead-based flow cytometry, Alexa488-MEK5 binding to MEKK3; actives lie on both sides; 0 = blocked by unlabeled MEK5, 100 = vehicle;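 active means binding response more than 3 SD above or below the average of its plate-row segment, actives on both sides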;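 further: Alexa488 bead fluorescence after subtracting the streptavidin-only scavenger bead signal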
# Target sequence (Q99759 whole entry, looked up): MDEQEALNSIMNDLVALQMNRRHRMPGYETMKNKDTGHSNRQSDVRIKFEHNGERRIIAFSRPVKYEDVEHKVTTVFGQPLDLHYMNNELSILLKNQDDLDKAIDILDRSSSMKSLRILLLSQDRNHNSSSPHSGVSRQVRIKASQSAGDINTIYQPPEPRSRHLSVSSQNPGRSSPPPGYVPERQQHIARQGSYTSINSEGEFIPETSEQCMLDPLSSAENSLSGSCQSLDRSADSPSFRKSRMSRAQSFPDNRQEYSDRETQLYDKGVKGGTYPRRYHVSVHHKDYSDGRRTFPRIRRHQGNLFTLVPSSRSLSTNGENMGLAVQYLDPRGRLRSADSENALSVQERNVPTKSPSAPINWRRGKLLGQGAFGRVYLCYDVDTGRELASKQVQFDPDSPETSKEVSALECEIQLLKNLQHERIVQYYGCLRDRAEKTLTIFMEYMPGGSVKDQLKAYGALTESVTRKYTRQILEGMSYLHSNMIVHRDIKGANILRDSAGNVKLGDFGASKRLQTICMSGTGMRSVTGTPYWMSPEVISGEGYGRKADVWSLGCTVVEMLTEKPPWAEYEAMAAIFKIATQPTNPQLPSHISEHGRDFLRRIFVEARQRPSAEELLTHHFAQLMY
# MEKK2 mut-MEK5 = MEK5 binding signal on mutant MEKK2 PB1, primary screen, biochemical, multiplex bead flow cytometry, Alexa488-MEK5; Alexa488-MEK5 binding to MEKK2 mutant; percent response, % at 10 µM; 290,000 compounds, 0.35% hits; in the data active means percent response above about 24%, passing the limit was not always enough
# MEKK2wt PB1 HTS = modulators of MEK5 binding to wildtype MEKK2, primary screen, biochemical, multiplex bead flow cytometry, Alexa488-MEK5 | 290,000 compounds, 1.1% hits | Alexa488-MEK5 binding to MEKK2 WT; actives lie on both sides | binding response (% of control), % at 10 µM | Mitogen-activated protein kinase kinase kinase 2 (Homo sapiens), Q9Y2U5; in the data active means binding response below about 67% or above about 130%
# MEKK2wt confirm = modulators of MEK5 binding to wildtype MEKK2, confirmation, biochemical, single concentration, multiplex bead flow cytometry; Alexa488-MEK5 binding to MEKK2 WT; actives lie on both sides; 5,900 compounds, 2.4% hits; binding response (% of control), % at 10 µM; AID 1892, 2009; shares compounds with MEKK3 PB1 HTS; in the data active means binding response below about 16% or above about 210%; inactive means in between
# MEKK2mut-MEK5 = mutant MEKK2 PB1-MEK5 binding signal retest – biochemical, single concentration, multiplex bead flow cytometry, confirmation; shares compounds with MEKK3 PB1 HTS; Alexa488-MEK5 binding to MEKK2 mutant; percent response, % at 10 µM; 5,900 compounds, 2% hits; AID 1893, 2009; in the data active means percent response mostly above about 71%, no sharp cut-off; inactive means mostly below about 38%;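 further: higher means compound restores mutant binding toward wildtype level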
# MEKK3-MEK5 inh = MEKK3 wild-type PB1 binding to MEK5, inhibitors, confirmation, biochemical, bead multiplex flow cytometry, single concentration, wildtype; shares compounds with MEKK3 PB1 HTS; Alexa488-MEK5 binding to MEKK3; active compounds read low; binding response (% of control), % at 10 µM; 5,900 compounds, 1.8% hits; AID 1894, 2009;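 active means binding response below 72% of control, or above a set upper limit, though filed actives all read lower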;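 further: 100% = DMSO only wells and 0% = binding blocked by excess unlabeled MEK5; lower values mean stronger disruption of MEK5 binding to MEKK3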
# Numbers without * were called inactive; · = no result shown; [ ] = dose if it differs, or a comment.
SMILES,Pf gametocyte,Arbovirus inh,MEKK3 PB1 HTS,MEKK2 mut-MEK5,MEKK2wt PB1 HTS,MEKK2wt confirm,MEKK2mut-MEK5,MEKK3-MEK5 inh
CCN1CCN(C(c2cccc(OC)c2OC)c2nnnn2Cc2ccco2)CC1 (centres undefined),·,2.5,99.0,-7.0,89.0,·,·,·
CC(=O)N(C)c1ccc(OCC(O)Cn2c(C)nc3ccccc32)cc1 (centres undefined),-31.1,16.6,135.0*,1.0,115.0,98.0,-2.0,101.0
O=C(CSCc1ccc(Br)cc1)N=Nc1c(O)[nH]c2ccccc12,-4.7,14.2,146.0*,1.0,112.0,105.0,4.0,101.0
C/C(=N\NC(=O)c1ccc(Cl)c(S(=O)(=O)Nc2ccccc2Cl)c1)c1ccncc1,·,-8.1,145.0*,2.0,106.0,99.0,3.0,100.0
COC(=O)CCC(=O)OC1(C)C(=O)C2=CN(CCCCO)C(c3ccc(OC)cc3)=CC2=C(Br)C1=O (centres undefined),·,·,92.0,-6.0,85.0,·,·,·
Cc1nc(NC(=O)CSc2nnc(-c3ccncc3)n2C)sc1C,·,·,101.0,0.0,97.0,·,·,·
CN1CCN(c2cc(N3CCN(C(=O)c4ccco4)CC3)c3c4c(onc24)-c2ccccc2C3=O)CC1,·,·,84.0,5.0,89.0,·,·,·
COc1cc(C(=O)Nc2ccc3c(c2)Cc2ccccc2-3)cc(OC)c1OC,·,-17.9,135.0*,-2.0,105.0,105.0,1.0,100.0
Cc1cccc(NC(=O)CCNC(=O)c2ccco2)c1,-37.7,-2.4,102.0,0.0,106.0,·,·,·
CC(C)(C)N1CC(OC(N)=O)C1,·,·,113.0,8.0,102.0,·,·,·
CC1CCC(C(C)C)C(OCC[N+](C)(C)C)C1 (centres undefined),-29.9,-5.3,143.0*,1.0,111.0,101.0,0.0,102.0
ON=C1c2cc(OCCN3CCCCC3)ccc2-c2ccc(OCCN3CCCCC3)cc21,·,·,117.0,31.0*,232.0*,180.0,48.0,105.0
O=C(N/N=C\C=C\c1ccc2c(c1)OCO2)c1cccnc1,-12.4,-3.7,135.0*,1.0,109.0,103.0,0.0,101.0
Cc1sc2nc(CN3CCCCC3)nc(N3CCN(C(=O)c4ccco4)CC3)c2c1C,31.4,-6.8,101.0,9.0,104.0,·,·,·
CCCOc1ccc(C(=O)CCC(=O)OCC(=O)Nc2ccc(Oc3ccccc3)cc2)cc1,·,-3.4,110.0,71.0*,147.0*,112.0,3.0,108.0
COC(=O)c1ccc(OC(=O)c2cccnc2)cc1,4.6,-4.5,128.0*,0.0,106.0,97.0,-7.0,95.0
CCOC(=O)CNC(=O)CSc1nc(-c2ccccc2)ns1,-4.1,1.2,112.0,0.0,113.0,·,·,·
O=C(Nc1ccccc1N1CCOCC1)c1cccnc1,-3.9,21.2,128.0*,2.0,112.0,106.0,0.0,104.0
COc1ccc(C(C(N)=O)c2ncc(C(F)(F)F)cc2Cl)cc1 (centres undefined),17.9,9.8,150.0*,7.0,131.0,106.0,4.0,105.0
COc1ccc(-c2csc(N(CCCN(C)C)C(=O)c3ccccc3F)n2)cc1,7.7,·,99.0,16.0,127.0,·,·,·
CCOC(=O)CNC(=O)CSc1nc(-c2ccc(C)cc2)ns1,7.2,10.8,129.0*,2.0,119.0,117.0,6.0,100.0
CCOC(=O)c1sc(NC(=O)c2ccc(S(=O)(=O)N3CCCCCC3)cc2)nc1-c1ccccc1,-2.4,12.0,96.0,-7.0,89.0,·,·,·
CCn1c(SCC(=O)N/N=C/c2cccs2)nc2ccccc21,6.9,-12.6,144.0*,1.0,104.0,100.0,-3.0,103.0
CCCCc1nc(SCC(=O)Nc2cccc(Cl)c2)n[nH]1,·,·,105.0,6.0,104.0,·,·,·
Cc1ccccc1NC(=O)c1ccc(S(=O)(=O)N(C)C)cc1,·,1.6,106.0,11.0,106.0,·,·,·
SMILES,Pf gametocyte,Arbovirus inh,MEKK3 PB1 HTS,MEKK2 mut-MEK5,MEKK2wt PB1 HTS,MEKK2wt confirm,MEKK2mut-MEK5,MEKK3-MEK5 inh
O=C(O)c1cn(Cc2ccccc2Cl)c2ccc(S(=O)(=O)N3CCOCC3)cc2c1=O,-4.1,17.2,95.0,0.0,102.0,·,·,·
O=C(Nc1ccccn1)C1(c2cccs2)CCOCC1,·,17.2,90.0,-1.0,92.0,·,·,·
Cc1cc2ccccc2n1CCNC(=O)c1ccc(S(=O)(=O)N2CCOCC2)cc1,13.5,-0.6,57.0*[inhibitor],-5.0,·,77.0,-12.0,89.0
CN(C)CCN(Cc1ccco1)C(=O)c1cc2c(Cl)nc3ccccc3c2s1,2.9,-30.8,98.0,-8.0,114.0,·,·,·
COc1cc(CNC2CCCC2)cc(Cl)c1OCc1ccccc1Cl,·,-29.9,109.0,46.0,207.0*,141.0,23.0,109.0
O=C(Nc1cccc(F)c1)C1CCN(C(=O)NCc2ccccc2)CC1,·,·,100.0,-3.0,102.0,·,·,·
CN=Cc1nc(-c2ccccc2)oc1O,24.1,-10.2,111.0,3.0,104.0,·,·,·
CC(C)c1nc2ccc(Br)cn2c1NC1CCCC1,-4.0,14.0,129.0*,49.0,123.0,99.0,-2.0,100.0
Cc1cc[n+](-c2[nH]c(=O)sc2/C=N/NC([S-])=Nc2ccccc2)cc1,-13.6,21.9,86.0,-1.0,97.0,·,·,·
CCOC(=O)C(=NC(C)(C)C)NNc1cc(Cl)ccc1Cl,·,3.4,111.0,5.0,114.0,·,·,·
COc1ccccc1-n1c([S-])c(C(=O)Nc2ccccc2C(F)(F)F)[n+]2ccc(C(=O)NCCO)cc12,-9.9,7.7,99.0,-14.0,68.0,·,·,·
CCO[C@H]1OC(C(=O)N2CCN(Cc3ccc4c(c3)OCO4)CC2)=C[C@@H](C2CC2)[C@@H]1CCCO,3.8,0.8,90.0,3.0,90.0,·,·,·
CCC(C)(C)c1ccc(OCC(=O)Nc2ccncc2)cc1,·,·,103.0,-2.0,104.0,·,·,·
O=C(Nc1ccc(SC(F)F)cc1)C12CCC(CC1)C2,6.0,-2.3,134.0*,0.0,104.0,78.0,-13.0,87.0

# Screening results: PubChem BioAssay, several laboratories
